Experimental data taken from PubChem BioAssay AID687001 (Broad Institute, 2013).
Measured potencies and affinities stand elsewhere. Activity calls are given as the source filed them.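 The calls were made as follows: active = signal-lowering compounds whose fitted half-maximal concentration is at or below twice the top tested dose in every run; inconclusive = runs disagree, flat 30 to 70% inhibition, or poor curve fit; inactive = the rest.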

biological target: Protein S100-A4 (Homo sapiens) (UniProt P26447); test: S100A4-myosin IIA binding inhibitor potency, dose response, biochemical, fluorescence polarization, cherry-picked hits (AID 687001); details: FP, S100A4/TAMRA-myosin IIA peptide binding; series mostly up to 11 µM; activity change, negative = inhibition: at the top concentration;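 also: 0% = DMSO neutral control wells and -100% = TFP positive control wells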
Sequence (P26447 whole entry, looked up): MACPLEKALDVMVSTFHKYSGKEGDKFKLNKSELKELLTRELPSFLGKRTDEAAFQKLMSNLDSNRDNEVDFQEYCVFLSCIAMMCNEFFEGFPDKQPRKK

Activity change, negative = inhibition, inactive:
Clc1ccc(-c2nc(CSc3ccccn3)cs2)cc1 -0.314%
CCOc1ccc(N(CC)C(=O)CCS(=O)(=O)c2cccc3nonc23)cc1 0.567%
COc1ccccc1NC(=O)N1CC(=O)N2[C@H](CO)[C@H](c3ccc(-c4ccc(F)cc4)cc3)[C@@H]2C1 6.59%
CCOC(=O)[C@]12CCC=C1N(Cc1cccc3ccccc13)C(=O)[C@H](CC(=O)N1CCOCC1)C2 -5.12%
C=CCNC(=O)/C(C#N)=C/c1c(N(Cc2ccccc2)Cc2ccccc2)nc2ccccn2c1=O 5.76%
C[C@@H]1CN([C@H](C)CO)C(=O)c2cc(C3=CCCC3)cnc2O[C@@H]1CN(C)Cc1ccc(F)cc1 3.31%
Cc1cccc(NC(=O)CNC(=O)c2ccccc2Cl)n1 5.06%
COc1ccc(CCN2CC(C(=O)NCCN3CCNC3=O)CCC2=O)cc1 (stereo unspecified) 0.556%
COc1cccc(CN2CC3(CN(C)C3)c3c([nH]c4cc(OC)ccc34)[C@@H]2CO)c1 7.39%
CCC(c1nc2ccccc2[nH]1)n1c(-c2cnccn2)nc2ccccc21 (stereo unspecified) -0.006%
CO[C@H]1CN(C)C(=O)c2ccc(NC(=O)c3ccccc3F)cc2OC[C@H](C)NC[C@@H]1C -1.06%
O=C(CSc1ccsc1[N+](=O)[O-])NCc1ccccc1 19.1%
C/C=C/c1ccc(C2[C@H]3CNC[C@@H]2N3S(=O)(=O)c2ccccc2C)cc1 (stereo partly specified) 29.6%
C[C@@H]1CN([C@H](C)CO)C(=O)CCCn2cc(nn2)CO[C@H]1CN(C)S(C)(=O)=O -4.05%
O=C(COC(=O)C1CC1)NCCc1ccccc1 -4.24%
CC(C)C#Cc1ccc([C@H]2[C@@H](CO)N(C(=O)c3cccc(F)c3)[C@H]2C#N)cc1 1.73%
